Screens as filed in PubChem.
FEN1 inhibitor: inhibitors of human flap endonuclease 1 | AID 588795 | 390,000 compounds, 0.35% hits | Recombinant FEN1 flap cleavage, fluorescence, 15 min | Potency, µM (doses to about 114 µM), without a hit: top-dose activity change, negative = inhibition, most hits filed as inhibitors | P39748; also: potency is read from the fitted curve at half-maximal effect; % is scaled to controls: 0 for no effect and ±100 for the full control effect; nearly all actives have a fitted effect of over 65% in size
Target sequence (P39748 whole entry, looked up): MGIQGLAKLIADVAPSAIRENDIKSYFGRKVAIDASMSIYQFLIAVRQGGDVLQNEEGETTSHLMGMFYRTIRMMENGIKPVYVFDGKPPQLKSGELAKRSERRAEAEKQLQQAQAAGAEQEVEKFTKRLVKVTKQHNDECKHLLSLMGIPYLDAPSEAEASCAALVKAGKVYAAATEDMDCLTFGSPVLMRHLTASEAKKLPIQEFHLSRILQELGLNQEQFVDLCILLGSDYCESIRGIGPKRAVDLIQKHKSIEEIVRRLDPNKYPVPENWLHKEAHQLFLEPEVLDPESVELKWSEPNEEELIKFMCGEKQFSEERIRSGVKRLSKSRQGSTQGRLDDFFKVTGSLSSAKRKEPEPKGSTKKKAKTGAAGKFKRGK
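Nuclease activity of 10 nM FEN1 was measured after 15 min of room-temperature exposure to titrated compounds, by adding 50 nM flap substrate and reading plates at 0 and 15 min.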
POLK inh: DNA polymerase kappa (human) inhibition | purified Pol kappa, fluorescent DNA synthesis assay, 10 min | Potency, µM (series often up to 107 µM), for inactives: at the highest dose activity, negative = inhibition, hits mostly inhibitors | AID 588579 | 400,000 compounds, 0.53% hits; also: potency is read from the fitted curve at half-maximal effect; % is scaled to controls: 0 for no effect and ±100 for the full control effect
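Enzyme at 10 nM met test compounds for 15 min at room temperature. Substrate addition (50 nM final) began the reaction, which was monitored by fluorescence at 0 and 10 min.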
POLB inh: blocks human DNA polymerase beta activity | AID 485314 | 340,000 compounds, 1.3% hits | Potency, µM (top dose mostly 114 µM), inactives show top-dose activity change, negative = inhibition, actives largely listed as inhibitors | P06746 | Pol beta primer extension/strand displacement, fluorescence kinetic; also: potency is read from the fitted curve at half-maximal effect; % is scaled to controls: 0 for no effect and ±100 for the full control effect
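Pol beta (10 nM) was preincubated with compound for 15 min at room temperature. The reaction was then started with 50 nM substrate and read immediately and after a further 10 min at room temperature.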
Pol eta inh: DNA polymerase eta (human) inhibition; recombinant Pol eta, fluorescent DNA replication assay; Potency, µM (top dose mostly 114 µM), without a hit: at the highest dose activity change, negative = inhibition, hits mostly inhibitors; 390,000 compounds, 1.2% hits; AID 588591; also: potency is read from the fitted curve at half-maximal effect; % is scaled to controls: 0 for no effect and ±100 for the full control effect
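Pol eta (10 nM) was preincubated with compounds for 15 min at room temperature, after which fluorescent replication substrate (50 nM final) was added to start the reaction. Fluorescence was read kinetically at 0 and 10 min.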
PI5P4Ka inh: blocks human PI5P4K alpha kinase activity; PI5P4Kalpha enzyme, ADP-Glo luminescence, 60 min; stronger effect = lower value; max response, %; 330,000 compounds, 1.2% hits; AID 652105; active = max response of -50% or lower; inconclusive = between -30% and -50%; inactive = -30% or higher; also: value at the top dose of about 77 µM; % is scaled to controls: 0 for no effect and ±100 for the full control effect
Target sequence (P48426 whole entry, looked up): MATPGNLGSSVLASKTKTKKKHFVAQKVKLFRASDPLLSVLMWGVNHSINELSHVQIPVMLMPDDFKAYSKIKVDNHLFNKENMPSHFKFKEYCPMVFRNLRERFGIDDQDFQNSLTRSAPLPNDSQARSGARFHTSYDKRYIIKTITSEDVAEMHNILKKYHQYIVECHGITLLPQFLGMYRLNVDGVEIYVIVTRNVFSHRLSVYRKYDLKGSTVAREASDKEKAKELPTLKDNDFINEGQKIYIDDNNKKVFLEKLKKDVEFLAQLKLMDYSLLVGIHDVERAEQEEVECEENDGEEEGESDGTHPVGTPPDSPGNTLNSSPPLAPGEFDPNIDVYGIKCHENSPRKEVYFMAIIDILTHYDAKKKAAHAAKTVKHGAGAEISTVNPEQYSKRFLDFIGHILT
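Controls without substrate or without enzyme flank wells where PI5P4Kalpha converts substrate using 5 microM ATP (final). Incubation lasts 60 minutes at room temperature; ADP formed is read by ADP-Glo luminescence.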
Pol iota inh: DNA polymerase iota (human) inhibition | Q9UNA4 | Pol iota fluorescent replication assay, 10 min | Potency, µM (highest dose often 115 µM), for inactives: top-dose activity, negative = inhibition, usual class: inhibitors | 390,000 compounds, 1% hits; also: potency is read from the fitted curve at half-maximal effect
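Fluorescent replication assay read twice, at 0 min and 10 min after adding 50 nM (final) substrate. Enzyme (10 nM) and compounds were first incubated 15 min at room temperature; enzyme-free buffer wells were negative controls.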
Starred values were filed as active, the others as inactive; ? = inconclusive; . = not tested or not shown; [ ] = remark or other dose. In the library only some 2.8% were active in any assay of this set; here they are far more common. Unless noted, calls follow the shape of the dose curve; as a rule, active = well fitted curve in the direction sought with a large enough effect; inconclusive = small, poorly fitted or top-dose-only effect, or another doubt; inactive = no such curve, though single readings can be large; an effect the other way counts as inactive or inconclusive.

SMILES | FEN1 inhibitor | POLK inh | POLB inh | Pol eta inh | PI5P4Ka inh | Pol iota inh
COc1ccc2nc(Cl)c(C3CC(c4ccco4)=NN3C(=O)CCC(=O)O)cc2c1 (centres undefined) | -2.5% | -0.9% | 24.4% | ? | 7.7 | -7.0%
C/C(CC(=O)N1CCCC1)=N\NC(=O)c1cc2ccccc2cc1O | -9.6% | ? | -74.2% | -8.3% | ? | 79.4µM*
Cc1cc(C)cc(OCC(=O)NCC2(N(C)C)CCCCC2)c1 | 16.7% | -17.1% | 9.7% | -9.6% | . | 19.4%
COc1cccc(N2C(=NC(=O)C3CCCO3)SC3CS(=O)(=O)CC32)c1 (centres undefined) | -4.2% | 15.0% | 24.0% | -10.3% | -1.1 | 29.7%
O=C(CCN1CCN(c2ccccc2)CC1)N/N=C/c1ccc(O)c(O)c1O | 28.2µM* | 3.55µM* | 2.82µM* | 22.4µM* | -68.8* | 1.26µM*
Cc1ccc(/C=C/C(=O)NCc2ccco2)o1 | . | . | 22.4µM* | . | . | .
CCc1ccc(NC(=O)CSc2nc(-c3ccc(C)cc3)nc3c2Cc2c(CO)cnc(C)c2O3)cc1 | -3.9% | -4.7% | 50.1µM* | ? | . | ?
COc1ccc(N=Cc2oc3ccc4ccccc4c3c2O)cc1 | -19.5% | -29.2% | 11.2µM* | -26.6% | 0.8 | ?
Cc1ccc(N(C)C(=O)Cn2cnc3onc(-c4ccc(F)cc4)c3c2=O)cc1C | -16.7% | -2.3% | 2.0% | -8.2% | . | 5.2%
Cc1ccc2[nH]c(CSc3nnc(NC(=O)c4ccc(Cl)cc4)s3)cc(=O)c2c1 | -0.3% | -12.8%[60.1 µM] | -13.6% | 8.0% | . | -7.1%
COc1ccc(-c2nnn(CC(=O)N(CC3CCCO3)C(C(=O)NC(C)(C)C)c3ccco3)n2)cc1OC (centres undefined) | 2.5% | 8.1% | 34.1% | -10.4% | -3.1 | 84.0%
Cc1cc(NS(=O)(=O)c2ccc(NC(=O)CSc3nc4sc(C(=O)O)c(C)c4c(=O)[nH]3)cc2)no1 | -24.2% | -35.2% | 19.9% | -13.9% | -81.3* | 62.7%
COc1ccc(-c2nc(Cn3c(=O)cc(-c4ccccc4)c4c(C)nn(C)c43)c(C)o2)cc1OC | -3.4% | 6.3% | 0.8% | -13.0% | . | -11.8%
Cc1ccc(NC(=S)NNc2ccc([N+](=O)[O-])cc2S(=O)(=O)Nc2ccccc2C(=O)O)cc1C | -20.0% | -25.0% | ? | 28.2µM* | -73.2* | -10.8%
COc1cc(/C=N/Nc2ccc(S(N)(=O)=O)cc2[N+](=O)[O-])cc(OC)c1O | -9.2% | -20.4% | ? | ? | 1.5 | 39.8µM*
COc1ccc(CNc2ncnc3ccc(-c4ccccc4C#N)cc23)c(OC)c1 | . | 39.8µM* | . | . | . | .
Cn1c(CCCNC(=O)c2ccco2)nc2ccccc21 | -4.8% | -28.5% | . | ? | -70.2* | ?
CCOC(=O)c1c(-c2ccccc2Cl)csc1NC(=O)c1cc(S(=O)(=O)N2CCOCC2)ccc1C | -0.1% | -4.8% | -10.4% | -19.5% | 0.8 | -7.5%
CC(C(=O)Nc1ccc([N+](=O)[O-])cc1Cl)N1CCN(S(=O)(=O)c2cccs2)CC1 (centres undefined) | -0.4% | -10.9% | . | -1.5% | 4.0 | 14.4%
CC(C)CNC(=O)COC(=O)c1c2c(nc3ccccc13)CCC2 | -9.9% | -32.6% | 39.8µM* | ? | ? | ?
Cc1ccc2occ(CC(=O)Nc3c(C)cccc3C)c2c1 | -5.7% | -12.7% | 17.1% | -4.2% | . | ?
Clc1ccc2c(N/N=C/c3ccccc3Br)ccnc2c1 | -35.4% | 0.0% | 22.4µM* | -0.9% | -26.5 | -11.5%
S=c1[nH]nc(NCCCN2CCOCC2)s1 | ? | -7.9% | -17.7% | -2.8% | -69.2* | -6.1%
Cc1cc2c(C)nc(N/N=C/c3ccc([N+](=O)[O-])cc3)nc2o1 | -11.1% | -13.1% | -19.1% | ? | -5.5 | 35.5µM*
CC1(C)CC(=O)C2=C(C1)Nc1[nH]c(=S)[nH]c(=O)c1C2c1ccccc1 (centres undefined) | 0.1% | 2.9% | 15.2% | -6.8% | -57.1* | ?
SMILES | FEN1 inhibitor | POLK inh | POLB inh | Pol eta inh | PI5P4Ka inh | Pol iota inh
COc1cc2c(NC3CCN(C)CC3)nc(N3CCCN(C)CC3)nc2cc1OCCN(C)C | 25.1µM* | -7.2% | . | . | . | ?
COc1ccc(C2CC(=O)N3CN(c4ccccc4F)CSC3=C2C#N)cc1OC (centres undefined) | ? | ? | -1.3% | -5.3% | -83.8* | ?
COc1ccc(CCNC(=O)c2ccc(S(=O)(=O)N3CCCCC3)cc2)cc1 | -7.4% | -14.2% | . | -3.2% | 10.1 | -12.9%
C#CCOCCOCCOCCNc1nc(N2CCN(C(=O)Cn3cc(CC(C)O)nn3)CC2)nc(N2CCN(C(=O)[C@H](C)n3cc(CCCN=C(N)N)nn3)CC2)n1 (some centres undefined) | ? | -7.0% | -1.5% | -1.7% | -79.9* | ?
Cc1ccc(NC(=O)Cn2cc(S(=O)(=O)Cc3ccccc3)c3ccccc32)cc1C | -5.4% | -8.3% | 0.8% | ? | . | 36.0%
CC(/C=C/C1(O)C(C)CC(O)CC1(C)C)OC1OC(CO)C(O)C(O)C1O (centres undefined) | ? | 56.2µM* | 25.1µM* | 35.5µM* | 6.7 | ?
Cn1nc(C2CC2)cc1NC(=O)C1(C)CCN1C(=O)Cc1ccc(-c2ccccc2)cc1 (centres undefined) | . | . | . | . | -9.4 | .
COc1ccc(C2CC(=O)c3cc(-c4nc(-c5cccc(Cl)c5)cs4)c(=O)[nH]c3C2)cc1OC (centres undefined) | -5.9% | 13.6% | -14.0% | -12.6% | . | 6.9%
COc1cccc(N2CC34C=CC(O3)C(C(=O)O)C4C2=O)c1 (centres undefined) | -10.7% | ? | ? | 14.1µM* | ? | ?
Cc1c(C(=O)Nc2cccc([N+](=O)[O-])c2)cnn1-c1ccccc1 | -10.8% | -7.7% | 9.0% | -1.1% | 3.1 | -22.8%
COc1cc2c3c(c1OC)C(=O)CC3CCCC2 (centres undefined) | . | . | . | . | 5.3 | .
CCN1C(=O)/C(=C2/Sc3ccccc3N2CC)S/C1=N\c1ncn[nH]1 | -3.7% | -2.6% | -25.0% | -10.2% | -10.4 | 85.4%
CCc1nnc(NS(=O)(=O)c2ccc(NC(=S)NC(=O)/C=C/c3ccccc3)cc2)s1 | 0.6% | -21.1% | -8.7% | 70.8µM* | ? | ?
CC(=O)N1CCN(c2nc(-c3ccco3)c3c(c2C#N)CC(C)(C)SC3)CC1 | -0.4% | -16.8% | -3.5% | ? | -23.7 | 1.2%
COCCN(C(=O)CSc1nc(-c2ccccc2)cn1N)c1c(N)n(Cc2ccccc2)c(=O)[nH]c1=O | 7.6% | -3.0% | . | ? | 4.3 | 27.6%
COc1cc(/C=N/Nc2nc(=O)[nH]nc2C)cc([N+](=O)[O-])c1O | -16.3% | 0.4% | -13.8% | -13.0% | -51.6* | 12.2%
N=C1/C(=C\c2ccc(OC(=O)c3ccco3)cc2)C(=O)N=C2SC(N3CCCCC3)=NN12 | ? | ? | -5.4% | ? | -51.5* | ?
CN(C)C/C=C/C(=O)Nc1cccc(-c2c[nH]c3ncnc(Oc4ccc(NC(=O)CC(=O)Nc5ccc(F)cc5)cc4F)c23)c1 | -9.2% | -5.7% | . | -8.0% | -50.3* | ?
O=C1CCCC2=C1C(c1ccc(Br)cc1)c1c([nH]c(=S)[nH]c1=O)N2 (centres undefined) | 6.9% | -30.5% | -21.2% | -10.3% | -74.8* | ?
CN(C)N=Nc1ccc(S(N)(=O)=O)cc1 | 1.2% | -1.9% | 68.5% | -15.6% | -6.6 | -10.7%
CC1=Nn2c(nnc2-c2n[nH]c3c2CCC3)SC1 | -1.5% | 1.1% | 10.8% | 7.7% | 2.1 | 6.6%
COc1cc(-c2c(NC(=O)c3ccco3)oc3ccccc3c2=O)cc(OC)c1OC | -9.6% | -8.9% | 4.5% | -3.2% | 8.4 | -17.2%
O=C(/C=C/c1ccco1)Nc1cccc2cccnc12 | ? | 28.2µM* | 39.8µM* | 28.2µM* | -82.2* | 6.31µM*
O=C1C=C(Nc2ccc(F)cc2)c2ccccc2C1=O | 1.1% | -16.4% | . | ? | -8.7 | 1.1%
Cc1csc2nc(-c3ccc(NS(=O)(=O)c4cc(F)ccc4F)cc3)cn12 | -16.1% | -7.2%[60.1 µM] | 19.8% | -6.0% | . | 27.9%
